This note sets out measurements from PubChem BioAssay (Tox21).

Experiment [1] is described as follows: Nuclear factor erythroid 2-related factor 2/antioxidant responsive element (Nrf2/ARE) small molecule agonists: qHTS cell viability counter screen in human keratinocytes (AID 1919968; active = well fitted curve in the direction sought with a large enough effect in the repeat runs; an effect the other way counts as inactive or inconclusive; also: nearly all actives have a fitted effect of over 55% in size; also: potency is read from the fitted curve at half-maximal effect). The gist of the method:
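Measured as CellTiter-Fluor fluorescence, this readout tracks cytotoxicity in the same wells as the ARE-luciferase screen. HaCaT reporter cells (1,500/well) received compounds after a 5 h pre-incubation and were exposed for 23 h.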
In general terms: Quantitative high-throughput screening tests each substance at several concentrations.

A short description of experiment [2]: Nuclear factor erythroid 2-related factor 2/antioxidant responsive element (Nrf2/ARE) small molecule agonists: luciferase reporter gene qHTS assay in human keratinocytes (AID 1919969). Also: nearly all actives have a fitted effect of over 35% in size. Also: potency is read from the fitted curve at half-maximal effect.
Experiment [3] addresses Gonadotropin-releasing hormone receptor (Homo sapiens) (UniProt P30968). The experiment in a line: Human gonadotropin-releasing hormone receptor (GnRHR) small molecule agonists, calcium flux assay in GnRHR-HEK293 cells (AID 1920063). Also: nearly all actives have a fitted effect of over 35% in size. The gist of the method: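 Fluorescence kinetics (480 nm excitation, 540 nm emission; 3 min, 1 s steps) report calcium mobilisation in human GnRHR-HEK293 cells in agonist mode. Dye incubation: 1 h, 37 C.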
For orientation: Calcium flux is commonly read through the fluorescence of an indicator in the cells.

Experiment [4] is described as follows: G protein-coupled receptor (GPCR) small molecule agonists, calcium flux assay: HEK293 wild type cell line counter screen (AID 1920065). The procedure, abridged: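 Readout: fluorescence at 480 nm excitation/540 nm emission, sampled at 1 s intervals for 3 min. Cells had been cultured 18 h, then dye-loaded 1 h at 37 C before compound or ATP addition.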
A short description of experiment [5]: p53 small molecule agonists, cell-based qHTS assay with human liver microsomes (AID 1963577). The procedure, abridged:
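Fluorescence of the beta-lactamase reporter in p53RE-bla cells, detected with LiveBLAzer substrate (2 h, room temperature, dark), served as the read-out after 16 h compound exposure at 37 C with human liver microsomes and NADPH, each 0.5 mg/mL final.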

Experiment [6] in a line: p53 small molecule agonists, cell-based qHTS assay with rat liver microsomes (AID 1963578). The procedure, abridged: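 Cells carrying a p53 response element–beta-lactamase reporter were plated and rested 5 h, then dosed with compound in DMSO plus rat liver microsomes and NADPH, each at 0.5 mg/mL final. After 16 h at 37 C, LiveBLAzer substrate was added for 2 h.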
The nature of experiment [7]: p53 small molecule agonists, cell-based qHTS assay with human liver microsomes: qHTS cell viability counter screen (AID 1963579). Also: nearly all actives have a fitted effect of over 45% in size. The gist of the method: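 Cytotoxicity counter screen: p53RE-bla, 4,000 cells/well; 5 h settle, 37 C/5% CO2; cpd + HLM 0.5 mg/mL + NADPH 0.5 mg/mL (final); 16 h, 37 C; CellTiter-Glo, 30 min RT, luminescence.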
Experiment [8] is described as follows: p53 small molecule agonists, cell-based qHTS assay with rat liver microsomes: qHTS cell viability counter screen (AID 1963580). Also: nearly all actives have a fitted effect of over 45% in size. The procedure, abridged: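 HCT-116 p53RE-bla, 4,000 cells/well, 5 h pre-incubation; cpd + rat liver microsomes 0.5 mg/mL + NADPH 0.5 mg/mL (final); 16 h, 37 C; CellTiter-Glo, 30 min RT; luminescence.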
A short description of experiment [9]: p53 small molecule agonists, cell-based qHTS assay: qHTS cell viability counter screen (AID 1963581). Also: nearly all actives have a fitted effect of over 45% in size. The procedure, abridged:
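In the same plates used for the p53 bla reporter, HCT-116 cells given compounds for 16 h at 37 C received CellTiter-Glo; luminescence was recorded 30 min later at room temperature.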

Experiment [10] is described as follows: p53 small molecule agonists, cell-based qHTS assay (AID 1963582; active = well fitted activation curve with a large enough effect in the signal ratio in the repeat runs, not every such curve was filed as active; the % refers to the signal ratio; also: potency is read from the fitted curve at half-maximal effect). The gist of the method: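 Compounds are pin-transferred in DMSO onto p53RE-bla cells and incubated 16 h at 37 C. The B/G FRET beta-lactamase substrate is then applied for 2 h at RT and fluorescence recorded.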
The target of experiment [11] is 5-hydroxytryptamine receptor 2A (Homo sapiens) (UniProt P28223). The experiment in a line: 5-hydroxytryptamine receptor 2A (HTR2A) small molecule antagonists, cell-based qHTS assay (AID 1963586). Also: nearly all actives have a fitted effect of over 45% in size. Also: potency is read from the fitted curve at half-maximal effect. The gist of the method:
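Antagonist-mode intracellular calcium assay: DOI (4 nM) added after 5 min compound pre-incubation at room temperature to dye-loaded HTR2A-CHO cells. Fluorescence followed for 3 min, sampled every second.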

Experiment [12] shares this target. The experiment in a line: 5-hydroxytryptamine receptor 2A (HTR2A) small molecule agonists, cell-based qHTS assay (AID 1963587). Also: nearly all actives have a fitted effect of over 30% in size. Also: potency is read from the fitted curve at half-maximal effect. The procedure, abridged: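 Kinetic calcium-flux fluorescence (2 min, 1 sec intervals) after compound addition in agonist mode. HTR2A-CHO cells were cultured 18 h, then dye-loaded 1 h at 37 C.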
In experiment [13] the target is Muscarinic acetylcholine receptor M1 (Homo sapiens) (UniProt P11229). The experiment can be described thus: Cholinergic receptor muscarinic 1 (CHRM1) small molecule antagonists, cell-based qHTS assay (AID 1963588). Also: nearly all actives have a fitted effect of over 40% in size. Also: potency is read from the fitted curve at half-maximal effect. The gist of the method: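 CHRM1-CHO calcium-flux assay, antagonist mode. Cells were seeded 18 h, dye-loaded 1 h at 37 C and given compound for 5 min at RT, then acetylcholine was added at 50nM. FDSS fluorescence was read 3 min; 15 concentrations, three runs.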

Experiment [14] concerns the target Beta-2 adrenergic receptor (Homo sapiens) (UniProt P07550). The experiment can be described thus: Adrenergic beta2 receptor (ADRB2) small molecule antagonists, cell-based qHTS assay (AID 1963592). Also: series mostly up to about 92 µM; nearly all actives have a fitted effect of over 50% in size. The procedure, abridged:
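Cells (CHO, stable ADRB2 overexpression) incubated 18-20hr at 37C; compounds added from DMSO; agonist mix (1nM isoproterenol, 100uM IBMX, 25uM Ro-20-1724) added; 0.5hr RT; d2-cAMP and anti-cAMP-cryptate added; 1hr RT; 665/615 nm read.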

The target in experiment [15] is D(2) dopamine receptor (Homo sapiens) (UniProt P14416). The experiment in a line: Dopamine D2 receptor (DRD2) small molecule antagonists, cell-based qHTS assay (AID 1963595; active = well fitted inhibition curve with a large enough effect in the signal ratio in the repeat runs, with a control signal flat; the % refers to the signal ratio). The procedure, abridged: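 Readout: HTRF cAMP, cAMP-d2 competing with cellular cAMP for anti-cAMP cryptate, read after 1 h. Cells: DRD2-HEK293. Conditions: 0.1 mM Ro20-1724, 12 nM quinpirole, 200 nM NKH477, 30 min RT.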

The target in experiment [16] is Muscarinic acetylcholine receptor M1 (Homo sapiens) (UniProt P11229). The experiment can be described thus: Cholinergic receptor muscarinic 1 (CHRM1) small molecule agonists, cell-based qHTS assay (AID 1963589). Also: nearly all actives have a fitted effect of over 35% in size. The procedure, abridged:
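Each compound was tested at 15 concentrations across three independent runs on dye-loaded CHO cells stably expressing human CHRM1, reading intracellular calcium fluorescence kinetically at 1 sec intervals.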

Experiment [17] is described as follows: cAMP Responsive Elements (CRE) small molecule agonists, cell-based qHTS assay (AID 1963590). The gist of the method: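 Cell line: CRE-bla HEK 293T; medium DMEM/10% dialyzed FBS/0.1 mM NEAA/1 mM pyruvate/25 mM HEPES; 3 h compound exposure; beta-lactamase FRET readout after 2 h substrate loading at RT.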
Experiment [18] can be described thus: cAMP Responsive Elements (CRE) small molecule antagonists, cell-based qHTS assay (AID 1963591; active = well fitted inhibition curve with a large enough effect in the signal ratio in the repeat runs, not every such curve was filed as active; the % refers to the signal ratio; also: potency is read from the fitted curve at half-maximal effect). The procedure, abridged:
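Inhibition of NKH477-driven (0.25 uM final) CRE-beta-lactamase signal in HEK293T cells, 3 h compound exposure at 37 °C, detected by FRET substrate fluorescence.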

In experiment [19] the target is KiSS-1 receptor (Homo sapiens) (UniProt Q969F8). The experiment can be described thus: Human kisspeptin (KISS1R) small molecule agonists, calcium flux assay in KISS1R-HEK293 cells (AID 1920064; active = well fitted curve in the direction sought with a large enough effect in the repeat runs; an effect the other way counts as inactive or inconclusive). The gist of the method:
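Measures KISS1R agonism through calcium-sensitive dye fluorescence in stably transfected HEK293 cells, read for 3 min after pin-tool compound delivery; 15-point titrations in triplicate.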

The target of experiment [20] is D(2) dopamine receptor (Homo sapiens) (UniProt P14416). The experiment in a line: Dopamine D2 receptor (DRD2) small molecule agonists, cell-based qHTS assay (AID 1963594). Also: nearly all actives have a fitted effect of over 35% in size. The procedure, abridged:
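cAMP accumulation in DRD2-HEK293 cells measured by HTRF after 1 h detection; compounds added 10 min before NKH477 (200nM […]) forskolin-analogue stimulation, 30 min at room temperature, with Ro20-1724 present at 0.1 mM final.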

Each structure is given as a SMILES string. Records with an inconclusive call do not appear. Activity calls are given as the source filed them. Unless noted, calls follow the shape of the full dose curve.

Chain of Muscarinic acetylcholine receptor M1 (Homo sapiens) (P11229 whole entry, looked up): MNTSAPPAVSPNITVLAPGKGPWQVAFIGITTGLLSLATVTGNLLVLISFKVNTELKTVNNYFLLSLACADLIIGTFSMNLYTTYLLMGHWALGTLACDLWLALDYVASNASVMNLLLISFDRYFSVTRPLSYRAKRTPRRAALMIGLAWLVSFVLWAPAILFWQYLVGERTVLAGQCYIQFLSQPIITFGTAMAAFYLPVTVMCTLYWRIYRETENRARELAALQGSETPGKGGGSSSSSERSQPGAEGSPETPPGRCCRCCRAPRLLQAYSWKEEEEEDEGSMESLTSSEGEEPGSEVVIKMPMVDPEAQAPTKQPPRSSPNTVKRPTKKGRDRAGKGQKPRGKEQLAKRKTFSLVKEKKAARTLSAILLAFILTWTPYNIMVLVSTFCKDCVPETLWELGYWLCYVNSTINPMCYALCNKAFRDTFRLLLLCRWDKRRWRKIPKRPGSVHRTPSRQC
Chain of Beta-2 adrenergic receptor (Homo sapiens) (P07550 whole entry, looked up): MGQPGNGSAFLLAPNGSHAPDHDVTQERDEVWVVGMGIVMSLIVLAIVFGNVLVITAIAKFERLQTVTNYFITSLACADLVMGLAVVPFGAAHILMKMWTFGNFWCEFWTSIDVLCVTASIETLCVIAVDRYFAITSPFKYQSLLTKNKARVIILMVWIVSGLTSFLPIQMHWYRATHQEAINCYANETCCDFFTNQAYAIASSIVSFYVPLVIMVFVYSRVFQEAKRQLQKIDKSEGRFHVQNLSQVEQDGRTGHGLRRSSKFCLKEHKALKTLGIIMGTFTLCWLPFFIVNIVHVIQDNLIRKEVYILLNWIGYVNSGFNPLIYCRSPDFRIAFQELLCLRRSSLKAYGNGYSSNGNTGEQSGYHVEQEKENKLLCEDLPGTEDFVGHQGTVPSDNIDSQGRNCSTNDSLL
Chain of 5-hydroxytryptamine receptor 2A (Homo sapiens) (P28223 whole entry, looked up): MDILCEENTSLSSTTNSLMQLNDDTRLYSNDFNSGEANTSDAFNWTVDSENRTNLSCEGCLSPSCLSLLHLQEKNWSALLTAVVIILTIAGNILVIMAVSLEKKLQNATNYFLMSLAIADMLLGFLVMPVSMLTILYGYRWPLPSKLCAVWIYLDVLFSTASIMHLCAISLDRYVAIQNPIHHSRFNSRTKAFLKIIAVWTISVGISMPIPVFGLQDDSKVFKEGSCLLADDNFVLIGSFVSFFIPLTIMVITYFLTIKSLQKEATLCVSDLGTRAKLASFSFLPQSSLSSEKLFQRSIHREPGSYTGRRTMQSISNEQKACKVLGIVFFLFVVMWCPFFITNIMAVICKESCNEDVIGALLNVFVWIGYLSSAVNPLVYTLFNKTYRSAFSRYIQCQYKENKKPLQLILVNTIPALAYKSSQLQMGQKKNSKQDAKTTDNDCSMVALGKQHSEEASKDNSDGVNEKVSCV
Chain of D(2) dopamine receptor (Homo sapiens) (P14416 whole entry, looked up): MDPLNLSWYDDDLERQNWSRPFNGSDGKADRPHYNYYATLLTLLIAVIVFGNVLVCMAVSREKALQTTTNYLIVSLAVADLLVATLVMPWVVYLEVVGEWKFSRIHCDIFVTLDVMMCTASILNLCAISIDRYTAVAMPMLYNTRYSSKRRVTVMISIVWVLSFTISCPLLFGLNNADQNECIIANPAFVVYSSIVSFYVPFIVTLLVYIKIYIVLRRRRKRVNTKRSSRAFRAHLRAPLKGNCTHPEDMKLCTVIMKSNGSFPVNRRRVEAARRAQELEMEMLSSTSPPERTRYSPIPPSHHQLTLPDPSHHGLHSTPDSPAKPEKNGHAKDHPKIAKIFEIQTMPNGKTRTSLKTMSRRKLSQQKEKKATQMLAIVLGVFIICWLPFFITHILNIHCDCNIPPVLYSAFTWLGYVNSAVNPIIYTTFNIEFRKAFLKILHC
Chain of Gonadotropin-releasing hormone receptor (Homo sapiens) (P30968 whole entry, looked up): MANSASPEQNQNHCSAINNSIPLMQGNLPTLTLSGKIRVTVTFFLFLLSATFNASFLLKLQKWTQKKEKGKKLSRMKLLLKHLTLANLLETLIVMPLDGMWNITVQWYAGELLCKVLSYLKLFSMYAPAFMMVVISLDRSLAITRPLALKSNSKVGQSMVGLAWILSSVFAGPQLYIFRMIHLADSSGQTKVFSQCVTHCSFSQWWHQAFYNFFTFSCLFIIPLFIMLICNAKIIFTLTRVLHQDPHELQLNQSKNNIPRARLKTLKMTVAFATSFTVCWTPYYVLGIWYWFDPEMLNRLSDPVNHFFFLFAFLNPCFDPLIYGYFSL
Chain of KiSS-1 receptor (Homo sapiens) (Q969F8 whole entry, looked up): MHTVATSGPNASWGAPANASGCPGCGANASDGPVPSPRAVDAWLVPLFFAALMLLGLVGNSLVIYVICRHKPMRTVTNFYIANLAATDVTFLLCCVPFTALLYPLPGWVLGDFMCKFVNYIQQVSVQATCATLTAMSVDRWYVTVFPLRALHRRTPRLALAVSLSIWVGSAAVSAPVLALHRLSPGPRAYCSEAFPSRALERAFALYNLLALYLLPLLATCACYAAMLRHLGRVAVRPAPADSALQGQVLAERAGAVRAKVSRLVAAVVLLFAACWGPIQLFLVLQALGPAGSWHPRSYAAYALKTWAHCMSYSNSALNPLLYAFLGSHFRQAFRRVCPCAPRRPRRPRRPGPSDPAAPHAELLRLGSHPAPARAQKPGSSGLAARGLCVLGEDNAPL

For the molecule `O=C(NC(=O)c1c(F)cccc1F)Nc1cc(Cl)c(Oc2ncc(C(F)(F)F)cc2Cl)c(Cl)c1`, the Potency entry in [1], in experiment [2], in experiment [3], in experiment [4], in experiment [5] and in experiment [6] was “inactive” in each case. Also, the Potency result in [7], in [8], in experiment [9], in [11], in experiment [12] and in [13] was “inactive” in each case. The Potency result in [14] and in experiment [15] was “inactive” in each case. The Potency in experiment [10] was 17.5 µM (active).
`COC1CC(=C(c2cccs2)c2cccs2)C[N+](C)(C)C1` (configuration not stated): the Potency entry in experiment [1], in experiment [2], in experiment [3], in [4], in [6] and in experiment [7] was “inactive” throughout. The Potency result in experiment [8], in experiment [9], in [10], in experiment [11], in experiment [12] and in experiment [16] was “inactive” in each case. The Potency result in [17] and in experiment [14] was “inactive” throughout.
As to `COc1cc(CC(C)N)cc(OC)c1OC` (configuration not stated), the Potency entry in experiment [1], in experiment [2], in [3], in experiment [4], in experiment [6] and in experiment [7] was “inactive” throughout. For the same molecule, the Potency entry in [9], in experiment [10], in [13], in experiment [16], in experiment [17] and in experiment [18] was “inactive” in each case. Further, the Potency result in experiment [15] was “inactive”. Further, the figures for the Potency in experiment [11] and in [12] were 0.228 µM (active) and 0.265 µM (active), respectively.
On to `CCOC(=O)c1cn2nc(OP(=S)(OCC)OCC)cc2nc1C`, for which the Potency entry in experiment [1], in experiment [2], in experiment [3], in experiment [19], in [7] and in experiment [8] was “inactive” each time. Besides, the Potency result in [9], in [11], in experiment [12], in [16], in [14] and in experiment [20] was “inactive” throughout. Further, the Potency result in experiment [15] is “inactive”.
Take `C#CC(O)(C=CCl)CC` (configuration not stated): the Potency entry in [1], in [2], in experiment [3], in experiment [4], in experiment [5] and in experiment [6] was “inactive” each time. Moreover, the Potency entry in experiment [7], in experiment [8], in [10], in experiment [12], in experiment [16] and in experiment [17] was “inactive” in each case. Further, the Potency entry in experiment [18], in experiment [14], in [20] and in experiment [15] was “inactive” each time.
In the case of `CN(C)C1CSSSC1`, the Potency result in experiment [1], in experiment [3], in experiment [19], in experiment [8], in [9] and in experiment [11] was “inactive” each time. Besides, the Potency result in experiment [12], in experiment [13], in [16], in [17], in [14] and in [20] was “inactive” each time. Besides, the Potency result in experiment [15] is “inactive”. Moreover, the Potency in experiment [2] is 61.1 µM (active).
Turning to `CC1(c2ccc(Oc3ccccc3)cc2)OC(=O)N(Nc2ccccc2)C1=O` (configuration not stated), the values for the Potency in experiment [1], in [13] and in experiment [18] were 27.5 µM (active), 5.33 µM (active) and 61.5 µM (active), respectively. Further, the Potency entry in experiment [2], in [3], in experiment [4], in experiment [5], in experiment [6] and in [7] was “inactive” throughout. The Potency entry in [8], in [9], in experiment [10], in experiment [12], in experiment [16] and in experiment [17] was “inactive” each time. Also, the Potency entry in experiment [20] and in experiment [15] was “inactive” throughout.
Take `Nc1cc(Cl)ccc1O`: the Potency entry in [1], in [3], in experiment [4], in experiment [5], in [6] and in [7] was “inactive” in each case. Also, the Potency entry in [8], in [9], in experiment [11], in experiment [12], in [13] and in [16] was “inactive” throughout. Moreover, the Potency entry in [17], in experiment [18], in experiment [14], in experiment [20] and in experiment [15] was “inactive” each time. The Potency in experiment [2] was 52.7 µM (active).
